The values below come from PubChem BioAssay AID1259417 (TB Discovery Research, Infectious Disease Research Institute, 2018).

Each structure is given as a SMILES string. Hit rate of the full screen: of about 1,100 compounds, about 760 (69%) were called active. How the calls were made is not given here. So high a share suggests a set chosen from earlier hits. The list shows a part of the results.

The nature of the test: M. tuberculosis growth inhibition, HTS (AID 1259417).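 Further: bacteria grown with compound for 5 days at 37 °C.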 As to conditions: stronger effect = higher value, concentration not given here.
[1] abbreviates: M. tuberculosis DsRed fluorescence growth inhibition.
[2] abbreviates: M. tuberculosis growth inhibition.

Consider `Cc1ccc(-c2nn(-c3ccccc3)cc2CNCc2ccccc2)cc1`, for which the inhibition reads like this: under setting [1], 33.4% (active); under setting [2], 66.5%.
The like results for `Cc1cc(C(=O)Oc2ccc(Cc3ccccc3)cc2)ccc1[N+](=O)[O-]` were, in that order, 41.1% (active) and 39.3%.
For `C=CCOC(=O)COc1ccc2cc(-c3ccc(Cl)cc3)c(=O)oc2c1`, the inhibition is 98.9% (active) under setting [1] and 99.5% under setting [2].
The like results for `Cc1ccc(C)c(-c2nnc(NC(=O)c3ccc([N+](=O)[O-])s3)o2)c1` were, in that order, 98.9% (active) and 97.4%.
The matching figures for `CC1CCN(CCNC(=S)Nc2ccc(F)cc2)CC1`: 0.916% (inactive) and -24%.
The matching figures for `COC(=O)c1c(NC(=O)c2cccc(OC)c2)sc2c1C(C(=O)OC)CC2` (stereo unspecified): 1.52% (inactive) and -13.4%.
Consider `CC(=O)N(C)c1ccc(OCC(O)Cn2c3ccc(Cl)cc3c3cc(Cl)ccc32)cc1` (stereo unspecified), for which the inhibition was 0.0147% (inactive) under setting [1] and -14.7% under setting [2].
The matching figures for `CCOC(=O)CSCC(=O)Nc1c(C(=O)C2CC2)oc2ccccc12`: 27.6% (active) and 48.3%.
The matching figures for `Cc1scc(C(=O)NCc2ccco2)c1-c1ccccc1`: 2.71% (inactive) and 6.55%.
The matching figures for `O=C(CCN1C(=O)c2ccccc2C1=O)Oc1cccc2cccnc12`: 99.5% (active) and 100%.
Regarding `O=C(CC(O)(C(F)(F)F)C(F)(F)F)Nc1ccc(Cl)c(Cl)c1`, the inhibition is, setting by setting: under setting [1], 100% (active); under setting [2], 101%.
For `CCc1cc2c(=O)c(-c3ccc(OC)cc3)coc2cc1OCC(=O)OC`, the inhibition reads like this: under setting [1], 63.7% (active); under setting [2], 86.9%.
The like results for `CCCC1(O)CC(c2ccc(Cl)cc2)NC(c2ccc(Cl)cc2)C1C` (stereo unspecified) were, in that order, 8.53% (inactive) and -21.7%.
`O=C(CSc1nc2ccccc2c(=O)[nH]1)NCc1ccccc1`: the inhibition under setting [1] was 101% (active) and the inhibition under setting [2] turned out to be 100%.
On to `O=C(CC12CC3CC(CC(C3)C1)C2)Nc1ccc2ccccc2c1`, for which the inhibition under setting [1] is 99.1% (active) and the inhibition under setting [2] amounted to 96.6%.
On to `O=C(OCn1nnc2ccccc2c1=O)c1ccco1`, for which the inhibition under setting [1] is 20.6% (active) and the inhibition under setting [2] stood at 47%.
The like results for `Cc1ccc(NC(=O)CSc2ccc(-c3ccccn3)nn2)cc1` were, in that order, 89% (active) and 97.4%.
The matching figures for `O=C(CCc1ccccc1)NC(=S)Nc1ccc(N2CCCCC2)cc1`: 82.8% (active) and 59.4%.
The like results for `CCN(CC)CCn1c(=N)n(CC(O)COc2ccc(Cl)cc2Cl)c2ccccc21` (stereo unspecified) were, in that order, 100% (active) and 98%.
Consider `COc1ccccc1C1=Nc2cccc3cccc(c23)N1`, for which the inhibition was 45.9% (active) under setting [1] and 45.8% under setting [2].
The matching figures for `CSc1ncc(C(=O)NCc2ccco2)cn1`: 35.2% (active) and 25.2%.
The like results for `CCOC(=O)CCc1c(C)c(C#N)c2[nH]c3ccccc3n2c1=O` were, in that order, 98.3% (active) and 96.2%.
The matching figures for `CCC(C)c1ccc(OCCCCn2ccnc2)cc1` (stereo unspecified): 100% (active) and 100%.
Regarding `COc1ccc(C2(CNC(=O)c3cc([N+](=O)[O-])cc([N+](=O)[O-])c3)CCCC2)cc1OC`, the inhibition is 98.6% (active) under setting [1] and 94.9% under setting [2].
The matching figures for `COC(=O)COc1ccc2c(=O)c(-c3ccccc3Cl)coc2c1`: 74% (active) and 94.8%.
The matching figures for `CCOC(=O)CSc1nnc(-c2ccc([N+](=O)[O-])cc2)o1`: 95.7% (active) and 95.6%.
As to `CCCCc1cc(=O)oc2cc(OCC(=O)OCc3ccccc3)c(Cl)cc12`, the inhibition runs as follows: under setting [1], 33.1% (active); under setting [2], 73.7%.
As to `Clc1ccc(COc2ccc3ccccc3c2CNCc2cccnc2)c(Cl)c1`, the inhibition by setting is: under setting [1], 73.9% (active); under setting [2], 65.8%.
The like results for `O=C(/C=C/c1ccco1)Nc1nc(-c2ccccn2)cs1` were, in that order, 88.5% (active) and 89%.
The matching figures for `O=C(Nc1nc2c(Cl)cccc2s1)c1ccc([N+](=O)[O-])o1`: -3.76% (inactive) and 28.2%.
For the compound `CS(=O)(=O)Nc1cccc(C2=NN(c3nc(-c4ccccc4)c4cc(Cl)ccc4n3)C(c3ccco3)C2)c1` (stereo unspecified), the inhibition was 7.39% (inactive) under setting [1] and -23.7% under setting [2].
The like results for `O=C(CSc1nnc(-c2cccs2)o1)OC1CCCCC1` were, in that order, 28.2% (active) and 52.1%.
The like results for `CCOC(=O)c1ccc(NC(=O)CSc2nnc(-c3ccc(OC)cc3)o2)cc1` were, in that order, 18.2% (active) and 56.7%.
As to `CC(=N/N=C1\NC(=O)C(Cc2ccc(F)cc2)S1)c1ccc(Cl)cc1` (stereo unspecified), the inhibition by setting is: under setting [1], 8.19% (inactive); under setting [2], -27.8%.
For the compound `CCC(C)c1ccc(O)c(NC(=S)NC(=O)c2ccc(-c3ccc(Cl)cc3)o2)c1` (stereo unspecified), the inhibition under setting [1] was 74.3% (active) and the inhibition under setting [2] was 78.2%.
The matching figures for `CCOC(=O)c1ccc(NC(=O)C=Cc2ccc([N+](=O)[O-])s2)cc1`: 52.9% (active) and 80.2%.
The matching figures for `COc1ccc(-c2csc(-c3ccc(OC)c(OC)c3)n2)cc1C`: 1.2% (inactive) and -8.81%.
The like results for `CC(C)(C)c1ccc(Cn2cnc([N+](=O)[O-])n2)cc1` were, in that order, 98.3% (active) and 96.6%.
With `CC1=NN(C(=S)Cc2ccccc2)C(C)(O)C1` (stereo unspecified), the inhibition is, setting by setting: under setting [1], 5.87% (inactive); under setting [2], 14.6%.
The matching figures for `Cc1ccc(C)c(-c2nnc(NC(=O)C(C)(C)C)o2)c1`: 84.1% (active) and 83.8%.
Turning to `CC(=O)Nc1nc2ccccc2n1CCOc1ccccc1`, the inhibition runs as follows: under setting [1], 93% (active); under setting [2], 92.9%.
The matching figures for `CCOC(=O)C(C)Sc1ncc(-c2ccc(Cl)cc2)cn1` (stereo unspecified): 4.78% (active) and 45.6%.
The like results for `Cc1cc(Sc2ncnc(N)c2[N+](=O)[O-])ncn1` were, in that order, 99.4% (active) and 100%.
